Compound activity: PubChem BioAssay, National Center for Advancing Translational Sciences (NCATS)
Sampled rows, rich in hits. Any-hit rate of the full collection: about 4.8%.
USP1-UAF1 inh: blocks the human USP1/UAF1 deubiquitinase complex. O94782. recombinant USP1/UAF1, Ub-Rhodamine cleavage fluorescence. Potency, µM (doses to about 57.1 µM), inactives show at the top dose activity change, negative = inhibition, most hits filed as inhibitors. 390,000 tested, 0.23% active. AID 743255; further: potency means the concentration at half of the fitted maximal effect; on the % scale 0 is the no-effect control and ±100 the full control effect; nearly all actives have a fitted effect of over 60% in size
Target sequence (O94782 whole entry, looked up): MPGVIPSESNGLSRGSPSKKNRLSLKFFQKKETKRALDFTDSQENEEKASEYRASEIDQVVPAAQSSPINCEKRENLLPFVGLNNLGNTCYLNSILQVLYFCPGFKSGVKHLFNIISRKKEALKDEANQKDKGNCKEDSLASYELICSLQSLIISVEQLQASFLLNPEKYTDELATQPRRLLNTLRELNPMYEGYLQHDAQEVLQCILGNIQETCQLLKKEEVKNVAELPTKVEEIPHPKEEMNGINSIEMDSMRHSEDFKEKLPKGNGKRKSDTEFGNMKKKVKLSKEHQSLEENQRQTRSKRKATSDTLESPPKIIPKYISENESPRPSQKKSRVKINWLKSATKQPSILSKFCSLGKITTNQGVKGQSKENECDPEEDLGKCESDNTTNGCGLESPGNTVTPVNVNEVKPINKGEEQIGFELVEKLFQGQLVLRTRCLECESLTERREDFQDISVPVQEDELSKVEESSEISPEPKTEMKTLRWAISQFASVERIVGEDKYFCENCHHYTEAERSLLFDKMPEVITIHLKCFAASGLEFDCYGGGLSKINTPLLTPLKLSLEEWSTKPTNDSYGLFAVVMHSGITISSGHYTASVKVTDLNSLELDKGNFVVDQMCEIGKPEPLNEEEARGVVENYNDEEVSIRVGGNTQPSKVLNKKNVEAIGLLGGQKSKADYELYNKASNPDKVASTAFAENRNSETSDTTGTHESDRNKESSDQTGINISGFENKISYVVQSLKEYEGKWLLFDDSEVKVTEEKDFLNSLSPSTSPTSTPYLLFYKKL
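USP1/UAF1 complex (1 nM) preincubated 15 min at room temperature with compound, then Ub-Rho substrate (150 nM final) added. Kinetic fluorescence at 480/540 nm over 6 reads at 60 s intervals; 50 mM HEPES pH 7.8, 0.5 mM EDTA, 0.1 mg/ml BSA, 1 mM TCEP, 0.01% Tween-20.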
ATXN2 expr inh: reduces ATXN2 reporter expression in HEK-293 cells; HEK-293 ATXN2-luciferase reporter, luminescence, 24 h; Potency, µM (series often up to 57 µM), for the others: at the highest dose activity change, negative = inhibition, hits mostly inhibitors; 360,000 tested, 0.72% active; AID 1745845; further: potency means the concentration at half of the fitted maximal effect; on the % scale 0 is the no-effect control and ±100 the full control effect; nearly all actives have a fitted effect of over 55% in size
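ATXN2-luciferase reporter cells (luciferase flanked by upstream and downstream ATXN2 gene portions) were treated 24 h at 37 °C with compounds at up to 57 uM. SteadyGlo luminescence gave expression; GF-AFC fluorescence gave viability.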
IL-1B inflam inh: inhibitors of inflammasome signaling (IL-1 beta secretion) | THP-1 LPS/ATP IL-1B secretion, AlphaLISA, 16 h; active compounds read low | activity change, % at 57.5 µM | 360,000 tested, 4.7% active; in the data active means activity change below about -50%; inconclusive means mostly about -30% to -49%; further: on the % scale 0 is the no-effect control and ±100 the full control effect
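THP-1 cells pretreated 1 hr with compounds (up to 57.5 uM final), then stimulated with LPS (250 ng/mL final) plus ATP (1.25 mM final); secreted IL-1B measured by AlphaLISA after 16 hr, decreased signal indicating inhibition.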
USP2a block: USP2a (human) protease inhibition. USP2 core, Ub-CHOP2 coupled fluorogenic reporter, 485/531. Potency, µM (series often up to 38.3 µM), for inactives: at the top dose activity change, negative = inhibition, most hits filed as inhibitors. O75604. AID 463254. 330,000 tested, 0.01% active;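 further: potency means the concentration at half of the fitted maximal effect; plate controls were DMSO wells for no effect and full inhibition by NEM control for full effect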
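Deubiquitinase activity read as fluorescence (485/531 nm) after Ub-CHOP2 cleavage activates the enterokinase reporter on its substrate; USP2 core 10nM, Ub-CHOP2 and substrate 25nM each, 30min compound preincubation then 60min RT; data normalized to NEM, curves fitted.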
S2 tox: reduces viability in counter-screen for ATXN expression inhibitors. Potency, µM (doses to about 56.7 µM), usual class: cytotoxic. AID 651635. 400,000 tested, 0.49% active. S2 cells (HEK-293 line with an ATXN2-luciferase reporter) viability, CellTiter-Fluor protease fluorescence, 24 h; further: potency means the concentration at half of the fitted maximal effect; nearly all actives have a fitted effect of over 40% in size
* marks the source's active call; other numbers are inactive results; i = inactive; u = inconclusive; x = no result shown; ! = not active in a repeat; [ ] = another dose, or the depositor's remark. Unless noted, the call rests on the fitted dose curve; in most records, active means well fitted curve in the direction sought with a large enough effect; inconclusive means small, poorly fitted or top-dose-only effect, or another doubt; inactive means no such curve, though single readings can be large; an effect the other way counts as inactive or inconclusive.

SMILES	USP1-UAF1 inh	ATXN2 expr inh	IL-1B inflam inh	USP2a block	S2 tox
COc1ccc(CN2CCN(Cc3c[nH]c4ccccc34)CC2)cc1OC	9%	x	-25	x	i
COc1ccc(OCc2cccc(C(=O)Nc3ccc(CN4CCCCC4)cc3)c2)cc1	-10%	-30%	-16	0%	i
C[C@]12CC[C@@H]3c4ccc(O)cc4CC[C@H]3[C@H]1C[C@@H](O)[C@H]2O	x	10%	x	x	x
CCOc1ccc(-n2c(-c3ccc(Cl)cc3)c[n+]3c2SCC3)cc1	-20%	u	-86*	10%	i
CCc1nc(SCC(=O)Nc2nc3c(s2)CCCC3)c2ccccc2n1	u	-7%	-86*	5%	i
COc1cc(NC(=O)CCc2c(C)noc2C)c(C(=O)O)cc1OC	-14%	x	17	x	i
CC1CCC(C(C)C)C(OC(=O)Cn2c(-c3ccc(F)cc3)[n+](C)c3ccccc32)C1 (stereo not drawn)	-1%	8.9µM*	-101*	1%	u
COc1ccc(N2CCN(C(=O)c3cnn(-c4ccc(OC)cc4)c3C3CCN(C(=O)OC(C)(C)C)CC3)CC2)cc1	-14%	x	x	x	x
Cc1ccccc1-n1cc(-c2ccccc2)nc1SCC(=O)Nc1ccc(F)cc1	-25%	-23%	x	x	i
CCOc1cc(/C=C2\C(=O)ON=C2c2ccccc2)cc(Br)c1O	-24%	u	-104*	4%	u
O=S(=O)(c1ccc(Cl)cc1)c1nc(-c2cccs2)oc1SCc1ccc(F)cc1	-15%	10%	x	x	i
c1ccc2c(c1)CCc1ccccc1C2=C1CCNCC1	-3%	-22%	-66*	x	i
CC1(C)Cc2c(c(N3CCOCC3)nc3sc4c(NCCN)ncnc4c23)CO1	-21%	-27%	0	x	i
OCCN1CCN(Cc2cc(Cl)c3cccnc3c2O)CC1	-14%	22µM*	72	-1%	i
CCCCCCCCN1C(=O)[C@H](CC(=O)N2CCN(C(=O)C3CC3)CC2)C[C@@]2(C(=O)OCC)CCCC=C12	x	u	-66*	x	14µM*
CCCCCCCCn1ccc(=N)cc1	3%	u	-10	-1%	u
Cc1ccc(NC(=S)NNc2ncc(C(F)(F)F)cc2Cl)cc1	-7%	17µM*	-16	3%	i
O=C(CSc1n[nH]c(-c2ccccn2)n1)Nc1ccc(Cl)cc1	-17%	20µM*	52	2%	i
Cc1cc(C)cc(NC(=O)C2CCN(S(=O)(=O)c3cccc4nonc34)CC2)c1	-27%	-3%	x	x	i
COc1cc(F)c(C(C)C)cc1-c1ccc(C(F)(F)F)cc1CN1C(=O)O[C@H](c2cc(C(F)(F)F)cc(C(F)(F)F)c2)[C@@H]1C	x	-9%	x	x	x
CC(O)CNCCNCc1c(OCc2ccccc2)ccc2ccccc12 (stereo not drawn)	-17%	25µM*	-87*	14%	u
C[C@@H]1CN([C@@H](C)CO)C(=O)CCCn2cc(nn2)CO[C@H]1CN(C)S(=O)(=O)c1cccc(C#N)c1	-33%	12%	21	x	i
CC1=C(C(=O)Nc2cc3cn[nH]c3cc2F)C(c2ccc(C(F)(F)F)cc2)CC(=O)N1 (stereo not drawn)	x	2%	x	x	x
CN(CCOc1ccc(Br)cc1)C(=O)CNC(=O)c1ccc2ccccc2c1	u	-38%	-91*	0%	i
COc1ccc2nc(NC(=O)c3cc(=O)c4ccccc4o3)sc2c1	u	31%	x	x	i
SMILES	USP1-UAF1 inh	ATXN2 expr inh	IL-1B inflam inh	USP2a block	S2 tox
COc1cc(/C=C2\SC(=O)N(CCN)C2=O)ccc1OS(=O)(=O)c1cc(C)ccc1C	-10%	-10%	-109*	8%	u
c1ccc2c(c1)CCN(c1nc(CN3CCOCC3)nc3sc4c(c13)CCCC4)C2	-16%	-22%	-51*	3%	u
CCN(CCO)Cc1csc2ccc(Cl)cc12	-18%	7%	13	0%	u
COc1ccc(N2CCN(C(=O)CSc3nc4[nH]ncc4c(=O)n3-c3cccc4ccccc34)CC2)cc1	-15%	-14%	-51*	5%	u
CCOC(=O)C1=C(NC(=S)NC(=O)c2ccccc2)c2ccccc2CC1(C)CC (stereo not drawn)	-17%	70%	-56*	-2%	i
Nc1ccc(-c2nc3ccc([N+](=O)[O-])cc3[nH]2)cc1	-1%	55%	-80*	0%	i
COc1ccccc1CN1CCCC(CN(CCN(C)C)C(=O)C2CCCC2)C1 (stereo not drawn)	-2%	-18%	-52*	-1%	u
O=c1c2ccccc2nc(/C=C/c2ccc(O)cc2)n1CCc1ccccc1	-17%	u	-27	-3%	x
CCOc1ccccc1-n1c(CN2CCN(C(=O)c3ccco3)CC2)nc2ccccc2c1=O	-10%	-19%	-103*	-1%	i
CCCCSCCCNC(=O)Nc1ccc(CC)cc1	-8%	-7%	-75*	2%	i
CCN1CCN(Cc2c(O)ccc3c2O/C(=C\C=C\c2ccccc2)C3=O)CC1	u	u	-100*	u	i
Clc1ccccc1OCCCOc1cccc2cccnc12	u	56%	u	4%	i
Cc1ccc(OCCCCn2ccnc2C)c(C)c1	-17%	-16%	-56*	-3%	u
Cc1ccccc1S(=O)Cc1ccc(C(=O)N2CCN(C3CCCCC3)CC2)o1 (stereo not drawn)	3%	x	-25	x	i
CCCCNc1c(-c2ccc(OC)c(SC(C)CC)c2)nc2ccc(C)cn12 (stereo not drawn)	-22%	13µM*!	-100*!	0%	11µM*
Brc1cc2ccccc2[n+](Cc2ccccc2)c1	-25%	-16%	17	0%	i
Cc1ccc(C2=NN=C(NC(=O)C(F)(F)F)SC2)cc1	-3%	10%	-82*	1%	i
COc1cccc(O)c1CN1CCCC(C(=O)c2cccc(C(F)(F)F)c2)C1 (stereo not drawn)	-26%	-37%	-22	-2%	i
O=C(NC1(O)C(=O)c2ccccc2C1=O)c1ccc(C(F)(F)F)cc1	16µM*	-30%	-2	13%	u
CC1(C)ON=C(c2cccc(F)c2)NC1=O	x	3%	45	x	i
N=c1c2c(ncn1Cc1ccco1)Oc1cc(O)ccc1C2c1ccccc1 (stereo not drawn)	-21%	-32%	-62*	2%	i
OC1(c2ccc(Cl)cc2)CCNCC1	x	-18%	x	x	i
CCS(=O)(=O)c1ccc(C(=O)Nc2ccccc2OC)c(Cl)c1Cl	-1%	-17%[11.3 µM]	-60*	-4%	i
